High-throughput results deposited in PubChem BioAssay by several laboratories.
FadD28 FP inh = inhibitors of Mycobacterium tuberculosis FadD28 bisubstrate binding. AID 588549. inhibition, % at 12.5 µM. FadD28 bisubstrate probe binding, fluorescence polarization. actives 0.22% (n = 360,000); in the data active = inhibition above about 8.5%, passing the limit was not always enough; inconclusive = no clear call, values can overlap the other calls
PrP 5UTR inh = inhibition of PrP 5' UTR reporter expression. cell-based PrP 5' UTR mRNA reporter, plate reader. inhibition, % (test concentration not listed). actives 0.35% (n = 340,000). AID 488862; in the data active = inhibition above about 52%
Mtb bLac sens = beta-lactam sensitization of Mtb H37Rv | inhibition, % at 25 µM | AID 434955 | actives 0.27% (n = 330,000) | M. tuberculosis H37Rv growth with meropenem, percent inhibition;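 note: growth measured after seven days incubation then overnight dye step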
Vc quorum ag-1 = quorum light induction in luxS cqsA deficient V. cholerae | activation, % at 18.7 µM | actives 0.16% (n = 350,000) | V. cholerae BH1578 lux reporter, luminescence, 6 h; in the data active = activation mostly above about 9.7%, no sharp cut-off; inconclusive = no clear call, values can overlap the other calls; inactive = mostly below about 3.7%
UGM FP inh = blocks M. tuberculosis UGM enzyme; P9WIQ1; purified UGM, fluorescence polarization probe displacement; inhibition, % at 10 µM; actives 0.06% (n = 320,000); in the data active = inhibition above about 10%, passing the limit was not always enough; inconclusive = no clear call, values can overlap the other calls
Target sequence (P9WIQ1 whole entry, looked up): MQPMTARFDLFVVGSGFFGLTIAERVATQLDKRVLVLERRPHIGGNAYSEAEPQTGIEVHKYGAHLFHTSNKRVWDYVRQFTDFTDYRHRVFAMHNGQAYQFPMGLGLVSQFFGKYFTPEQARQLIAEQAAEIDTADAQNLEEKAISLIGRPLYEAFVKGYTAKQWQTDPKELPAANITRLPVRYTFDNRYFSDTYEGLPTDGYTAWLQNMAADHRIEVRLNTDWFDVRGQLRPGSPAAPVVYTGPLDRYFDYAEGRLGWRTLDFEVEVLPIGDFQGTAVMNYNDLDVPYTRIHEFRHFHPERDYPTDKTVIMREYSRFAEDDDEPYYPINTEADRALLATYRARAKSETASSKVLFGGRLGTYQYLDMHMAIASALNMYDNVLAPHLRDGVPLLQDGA
Rv3671c protease = inhibitors of M. tuberculosis serine protease Rv3671c; P9WHR9; AID 2606; inhibition, % at 5.96 µM; actives 0.048% (n = 320,000); in the data active = inhibition above about 38%;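 note: extracellular domain of Rv3671c used as enzyme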
Target sequence (P9WHR9 whole entry, looked up, the tested form may be a part): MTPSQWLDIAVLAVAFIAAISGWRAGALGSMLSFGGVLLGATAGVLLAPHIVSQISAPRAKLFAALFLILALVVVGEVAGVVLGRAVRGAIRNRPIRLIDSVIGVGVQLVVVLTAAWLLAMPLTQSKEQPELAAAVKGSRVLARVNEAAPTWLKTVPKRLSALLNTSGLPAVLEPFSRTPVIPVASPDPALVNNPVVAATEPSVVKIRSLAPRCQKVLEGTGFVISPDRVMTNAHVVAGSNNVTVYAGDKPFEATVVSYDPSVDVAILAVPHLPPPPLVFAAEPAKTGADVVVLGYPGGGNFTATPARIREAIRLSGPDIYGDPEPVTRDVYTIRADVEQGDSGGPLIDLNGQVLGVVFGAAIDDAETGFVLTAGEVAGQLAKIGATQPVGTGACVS
Vc quorum ag-2 = quorum light induction in BH1578 reporter strain; shares compounds with Vc quorum ag-1; V. cholerae BH1578 lux reporter, luminescence, 6 h; activation, % at 50 µM; 620 tested, under 10 active
HeLa tox = kills HeLa cells within 24 hours | shares compounds with Vc quorum ag-1 | HeLa viability, CellTiter-Glo ATP luminescence | activity change, negative = cytotoxicity, % at 35 µM | 25 tested, under 10 active | AID 624140;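 active = signal drop with fitted half-maximal concentration at or below twice the highest valid dose; inconclusive = flat curve with 30 to 70% loss, or poor fit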
Large screens that a line does not name were inactive (follow-up assays come after a bar, where shown). Sampled rows, rich in hits. Any-hit rate of the full collection: about 0.76%. Unless noted, the rule behind the calls is not given here.

COc1ccc(-c2nnn(CC#N)n2)cc1OC	none
COc1cc2c(c(OC)c1OC)C(c1ccc(C)cc1)CC(=O)O2 (stereo not drawn)	none (no result: Mtb bLac sens, UGM FP inh, Rv3671c protease) | Vc quorum ag-2 inactive
COc1cccc(C(=O)SC2=NCCS2)c1	none
O=C(NCCC(=O)N1CCN(c2ccc(F)cc2)CC1)c1ccco1	none (no result: Mtb bLac sens, UGM FP inh, Rv3671c protease) | Vc quorum ag-2 inactive
Cc1cc(C(=O)OCC(=O)Nc2c(Cl)cccc2C(F)(F)F)c(C)o1	none | Vc quorum ag-2 inactive
CCC1(C(=O)c2ccc(Cl)cc2)C2c3ccccc3OC(=O)C21C(=O)Nc1ccccc1 (stereo not drawn)	none
CN(C)C(=O)CCSc1nnc(-c2ccco2)o1	Vc quorum ag-1 101 | Vc quorum ag-2 inactive
CCOC(=O)C1CCCc2c1[nH]c1c(C(=O)O)cccc21 (stereo not drawn)	none | Vc quorum ag-2 inactive
COc1cccc(OC)c1C(=O)NCCc1ccccc1	none
CCOC(=O)/C(N=Nc1c(Br)cc(Br)cc1Br)=C(\C)O	none
O=C(Nc1ccc(S(=O)(=O)Nc2ncccn2)cc1)C1CC(=O)N(c2ccccc2)C1 (stereo not drawn)	none (no result: Mtb bLac sens, UGM FP inh, Rv3671c protease) | Vc quorum ag-2 inactive
CCOC(=O)CNc1c(-c2ccc(Cl)cc2)nc2cnccn12	Vc quorum ag-1 25 | Vc quorum ag-2 inactive
COC(=O)C1=C(c2ccccc2OCc2ccccc2)C[C@@H]2CC[C@H]1N2C(=O)NCc1ccccc1	none
O=C(Nc1nnc(-c2ccc3c(c2)OCCO3)o1)C1CCCCC1	none (no result: Mtb bLac sens, Vc quorum ag-1) | HeLa tox inactive
CC(=O)N1CCN(C(=O)COc2ccc(Br)cc2)CC1	Vc quorum ag-1 17 | Vc quorum ag-2 inactive
C[n+]1c(/C=C/c2ccc(O)cc2)ccc2ccccc21	none
S=C(c1ccc(N2CCOCC2)cc1)N1CCCCC1	Vc quorum ag-1 20 | Vc quorum ag-2 inactive
O=C(O)c1ccc(Cl)c(NC(=O)C2CCN(S(=O)(=O)c3ccc4c(c3)OCCO4)CC2)c1	none (no result: PrP 5UTR inh, Mtb bLac sens, UGM FP inh, Rv3671c protease)
N#Cc1cc(C#N)c(N2CCN(c3ccccn3)CC2)nc1N	none
COC(=O)c1cn(S(=O)(=O)c2ccccc2)c2ccccc12	none (no result: FadD28 FP inh)
Cc1ccc(NC(=O)CN(C)C(=O)CCSc2ccc(F)cc2)cc1	none
COc1cccc(CN(C)C(=O)CSCC(=O)Nc2cc(C)on2)c1OC	none
CCN(CC)c1ccc(N=Cc2ccc(N(CC)CC)cc2O)cc1	none
Cc1ccc(C)c(C(=O)CN2C(=O)NC3(CCCCCC3)C2=O)c1	none (no result: Mtb bLac sens, UGM FP inh, Rv3671c protease) | Vc quorum ag-2 inactive
O=C1C=C(/C=C/C2C=CC=CC2)C[C@@H](c2ccc(Cl)cc2)C1 (stereo partly drawn)	none
CCOC(=O)c1c(NC(=S)Nc2ccc(Cl)cc2)sc(C)c1C	none (no result: PrP 5UTR inh, Mtb bLac sens, UGM FP inh, Rv3671c protease) | Vc quorum ag-2 inactive
CNC(=O)c1sc(N2N=C3/C(=C\c4ccccc4)CCCC3C2c2ccccc2)nc1C (stereo not drawn)	none (no result: Mtb bLac sens, UGM FP inh, Rv3671c protease)
O=Nc1c(O)n(Cc2ccc(Cl)c(Cl)c2)c2ccccc12	none (no result: Vc quorum ag-1)
O=C(O)c1cccc(COc2cccc3ccccc23)c1	none
CCOC(=O)c1csc(NC(=O)c2ccc(C#N)cc2)n1	none
O=C(Nc1ccccc1)c1ccc(CN2CCc3ccccc3C2)cc1	none
Cc1ccc(C)c(-n2c(Cc3cccs3)n[nH]c2=S)c1	none | Vc quorum ag-2 inactive
O=C(NC(Nc1ccccn1)C(Cl)(Cl)Cl)c1ccccc1 (stereo not drawn)	none
CC(=O)OC/C=C(\C)CCC=C(C)C	none
NS(=O)(=O)c1ccc(NC(=S)NC2CCCCC2)cc1	none
COc1ccc(N2CCN(C(=O)COc3ccc4ccccc4c3)CC2)cc1	none | Vc quorum ag-2 inactive
COc1ccc(Cl)cc1NC(=O)CN1CCc2ccccc2C1	Vc quorum ag-1 107 | Vc quorum ag-2 inactive
COc1ccc(Cl)cc1NC(=O)COC(=O)c1cc(C)oc1C	Vc quorum ag-1 active | Vc quorum ag-2 inactive
CCn1c(SCC(=O)Nc2nccc(C)n2)nc2ccccc21	none
CCOC(=O)C1CCN(C(=O)Nc2ccc3c(c2)nc(C)n3C)CC1	Vc quorum ag-1 inconclusive | Vc quorum ag-2 inactive
COc1cc(NC(=O)Nc2cccc(Cl)c2)c(OC)cc1NC(=O)CN1CCCCC1	none | Vc quorum ag-2 inactive
COc1ccc(OCC(=O)N2CCN(C(=O)COc3ccc(Br)cc3)CC2)cc1	Mtb bLac sens inconclusive (no result: Vc quorum ag-1)
Nc1nc(SCC(=O)Nc2ccc(OC(F)(F)F)cc2)[nH]c(=O)c1NC(=O)c1ccc(Br)o1	none
O=C(COC(=O)c1ccc(Cl)nc1)Nc1ccc2ccccc2c1	none (no result: Mtb bLac sens, UGM FP inh, Rv3671c protease) | Vc quorum ag-2 inactive
COc1ccc(NC(=O)CN(C)C(=O)c2cccc(S(=O)(=O)N3CCN(C)CC3)c2)cc1	none | Vc quorum ag-2 inactive
CCCCN1C(=O)C(CC(=O)NC2CCCC2)CC(C(=O)N2CCOCC2)=C1C (stereo not drawn)	none (no result: PrP 5UTR inh, Mtb bLac sens, UGM FP inh, Rv3671c protease)
CCC1(C2C=COC=C2)NC(=O)NC1=O (stereo not drawn)	none (no result: PrP 5UTR inh, Mtb bLac sens, Vc quorum ag-1, UGM FP inh, Rv3671c protease)
CCOC(=O)Cc1c(C)[nH]c(=S)[nH]c1=O	Vc quorum ag-1 17 | Vc quorum ag-2 inactive
COc1cccc(CN(C)C(=O)CSC(C)C(=O)Nc2cc(C)on2)c1OC (stereo not drawn)	none | Vc quorum ag-2 inactive
CC(CSC(=O)c1ccccc1)C(=O)N1c2ccccc2CC1C(=O)O (stereo not drawn)	none (no result: PrP 5UTR inh, Mtb bLac sens, Vc quorum ag-1, UGM FP inh, Rv3671c protease)
COc1ccccc1NC(=O)COC(=O)c1oc2ccccc2c1C	Vc quorum ag-1 26 | Vc quorum ag-2 inactive | HeLa tox inactive
O=C(NC(=S)NC1C2CC3CC(C2)CC1C3)C12CC3CC(CC(C3)C1)C2 (stereo not drawn)	none
COc1ccc(C(=O)N2CCCC(C(N)=O)C2)cc1S(=O)(=O)N1CCOCC1 (stereo not drawn)	none (no result: UGM FP inh)
Cc1cc(=O)oc2ccc(OCc3ccccc3)cc12	none (no result: Vc quorum ag-1) | Vc quorum ag-2 inactive
COc1cc(/C=C/C(=O)O)cc(S(=O)(=O)Nc2ccc3c(c2)CCC3)c1OC	none
CC(C)[C@H](NC(=O)C1CCN(S(=O)(=O)c2ccc(F)cc2)CC1)C(=O)NCc1ccco1	none
COC(=O)c1ccc(C2C(C(C)=O)=C(O)C(=O)N2CCO)cc1 (stereo not drawn)	Vc quorum ag-1 17 | Vc quorum ag-2 inactive
O=C(Nc1cccc(-c2ccc(N3CCOCC3)nn2)c1)c1ccccc1Cl	none | Vc quorum ag-2 inactive
NS(=O)(=O)c1ccc(NC(=O)NC2CCCCC2)cc1	Vc quorum ag-1 32 | Vc quorum ag-2 inactive
O=C(O)c1cc(CN2CCOCC2)oc1-c1ccccc1	Vc quorum ag-1 17 | Vc quorum ag-2 inactive
Cc1nc2ccccc2c(=O)n1/N=C/c1c(O)ccc2ccccc12	none
CCCCNC(=O)C1(C)CCCCN1Cc1ccc(OCc2ccccc2)cc1 (stereo not drawn)	none (no result: PrP 5UTR inh, Mtb bLac sens, UGM FP inh, Rv3671c protease)
Cc1noc(NS(=O)(=O)c2ccc(NC(=O)C(Cl)(Cl)Cl)cc2)c1C	none
O=C(/C=C/c1ccccc1)C1C(=O)c2ccccc2C1=O	none
Cc1nc2ncnn2c(C)c1Cc1c(Cl)cccc1Cl	Vc quorum ag-1 94 | Vc quorum ag-2 inactive
CC(=O)N1CCC(=O)N(C(C)C)c2ccccc21	Vc quorum ag-1 25 | Vc quorum ag-2 inactive
NC(=O)c1cc(Br)cc(C2CCCCC2)c1O	none (no result: Vc quorum ag-1) | Vc quorum ag-2 inactive
